This is part of a sample that, as a whole, favours compounds with a hit. Of some 83,000 tested, about 20% had one in any assay.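 The test compound was applied at a single concentration to cells in 96-well plates for 48 hours, and percent growth was recorded.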 Unmarked numbers belong to inactive results. Active and inactive are the calls of the source.

The subject of this assay is NCI-H23 lung. The assay is described as follows: NCI-60 one-dose screen, 48 h (100 = growth as untreated, 0 = no growth, -100 = all killed). To be noted: 10 µM. As to the method: Growth inhibition of the NCI-H23 human Non-Small Cell Lung tumor cell line is measured as a screen for anti-cancer activity. Cells are grown in 96 well plates and exposed to the test compound for 48 hours. Compounds are tested at a single concentration, which is 10^-5 M for most compounds. The reported endpoint is percent growth (GI% or GIPRCNT), where numbers from 0 - 100% represent growth inhibition, and numbers from -100% - 0 represent cell death. For example, a value of 40 represents 60% growth inhibition. A value of 0 means no net growth occurred over the course of the experiment. A value of -40 indicates 40% of cells at the beginning of the experiment died by the end of the experiment. A value of -100 means all cells are dead at the end of the experiment.
NCI-60 Human Tumor Cell Lines Screen was performed using the standard one-dose NCI protocol, which is described in more detail at https://dtp.cancer.gov/discovery_development/nci-60/default.htm.
Compounds with GIPRCNT values below 10 were considered active. Activity score was based on GIPRCNT using the following formula: […]
Score is 0 for GIPRCNT values of 100 or above, 50 for GIPRCNT values of 0, and 100 for GIPRCNT values of -100.
Take `COc1cc(-c2csc(NC(=O)Nc3ccc(Cl)c(C(F)(F)F)c3)n2)cc(OC)c1OC`: the growth was 1.27% (active).
Then `COc1cc2c3c(n(C4CCNCC4)c(=O)c2cc1OC)-c1cc2c(cc1C3=O)OCO2`, with -59.4% (active); and `COc1ccc(-c2n[nH]nc2-c2cc(OC)c(OC)c(OC)c2)cc1`, with 10.8%; and `C=CCn1c(SCC(=O)Nc2ccc(C(=O)/C=C/c3ccc(Cl)cc3)cc2)nnc1-c1cc(-c2ccccc2)nc2ccccc12`, with 66.3%.
Then `NC1=CC(=O)C(=O)c2cccnc21`, with 18.7%; and `O=[N+]([O-])c1ccc2ncccc2c1Cl`, with 86.7%.
`COc1cc2cc(Oc3ccc(NC(=O)Nc4ccc(Cl)c(Cl)c4)cc3)c(C)nc2cc1OC`: the growth is 8.26% (active).
The figure for `COc1ccc(-c2cc(-c3ccc(Cl)cc3)nc(SCCCC(=O)NO)n2)cc1OC` is -8.91% (active).
The figure for `CN(C)CCCSc1ccccc1NC1=C(Cl)C(=O)C(Nc2ccccc2SCCCN(C)C)=C(Cl)C1=O` is -43.4% (active).
Then `COc1ccc(/C=C/c2nnc(/C=C/c3ccc(OC)c(OC)c3)o2)cc1OC`, with 25.4%; and `CCn1c(SCc2ccc(C)cc2)nnc1-c1nn(-c2ccc(Cl)cc2Cl)c(-c2ccc(Cl)cc2)c1C`, with 3.53% (active).
As to `Cc1ccc(NC(=S)NNC(=S)Nc2ccc(C)cc2)cc1`, the growth was 72.8%.
Take `C#CCOc1c(OC)cc(C(=O)/C(C)=C/c2cccc(N=[N+]=[N-])c2)cc1OC`: the growth was 36.4%.
The figure for `CC(C)(C)c1ccc(S(=O)(=O)Oc2ccc(NC(=O)C3CCCCC3)cc2)cc1` is 23%; for `COc1cc(C(=O)n2nc(-c3cc(OC)c(OC)c(OC)c3)nc2N)cc(OC)c1OC` it is 92.9%; for `O=C(NCCCNS(=O)(=O)c1ccc(Cl)cc1)Nc1ccc(-n2cc(-c3ccncc3)c(-c3ccc(Cl)c(O)c3)n2)cc1` it is 42%.
As for `COc1ccc(Cl)cc1Nc1nc(C(F)(F)F)ccc1C(=O)N/N=C/c1ccc(Cl)cc1`, the growth was 64.1%.
Then `NS(=O)(=O)Oc1ccc(-c2ccc3sccc3c2)cc1`, with 94.2%; and `C=CCNCCN1C(=O)c2ccc3c4c(ccc(c24)C1=O)C(=O)N(CCNCC=C)C3=O`, with -36.4% (active); and `Nc1ccn(Cc2nnc(CCC(=O)c3nc4ccccc4[nH]3)o2)c(=O)n1`, with 74.5%.
Then `CN(C)CCCN1c2ccccc2CCc2ccc(Cl)cc21`, with 71.2%.
Regarding `Cn1c2ccccc2c2c3[nH][nH]c(=O)c3c3c4ccccc4[nH]c3c21`, the growth was 19.2%.
Then `CC(C)N(CCOc1cccc(-c2nc3sccn3c2-c2ccnc(S(C)(=O)=O)n2)c1)C(C)C`, with 96.1%.
Then `c1ccc(CSc2ncccc2-c2nnc(SCCN3CCOCC3)o2)cc1`, with 104%; and `COc1ccc(Cl)cc1Nc1nc(C(F)(F)F)ccc1C(=O)N/N=C/c1cc(OC)c(OC)c(OC)c1`, with 54.9%.
Then `COc1ccc(-c2nn(-c3cccc(Cl)c3)cc2-c2c(C#N)c(=O)n3[nH]c(-c4ccc(C)cc4)nc3c2C#N)cc1`, with 75.3%; and `N#CC1=CC2CN(Cc3ccccc3)C1C1C(=O)N(c3ccccc3)C(=O)C21` (stereo not given), with 88%.
`Cc1n[nH]c(C)c1N=Nc1cccc2c1C(=O)c1ccccc1C2=O`: the growth was 84.7%.
Turning to `CNS(=O)(=O)Oc1ccc(-c2sc3cc(OS(=O)(=O)NC)ccc3c2C(=O)c2ccc(OCCN3CCCCC3)cc2)cc1`, the growth is 65.6%.
For the compound `O=C(Nc1cc(Cl)cc2c1-c1ccc(Cl)cc1C2O)C(Cl)Cl` (stereo not given), the growth is 79.5%.
Then `CCN(CC)CCCOc1cccc2c1C(=O)c1cccc(OCCCN(CC)CC)c1C2=O`, with 38.2%; and `CCCc1cn(CC(=O)Nc2nc3ccccc3s2)nn1`, with 110%.
Then `NS(=O)(=O)Oc1ccc(NC(=O)C2CCCCCC2)cc1`, with 97.4%; and `CN(C)CCOc1ccccc1NC1=C(Cl)C(=O)C(Nc2ccccc2OCCN(C)C)=C(Cl)C1=O`, with 64.1%; and `COc1ccccc1-n1c(-c2csc(NC(C)=O)n2)n[nH]c1=S`, with 93.1%.
The figure for `CC(C)=CCC/C(C)=C/CC/C(C)=C/CC/C=C(\C)CC/C=C(\C)CCC(=O)Nc1ccn(C2OC(CO)C(O)C2(F)F)c(=O)n1` (stereo not given) is 25.3%.
With `CC(=O)[C@H]1CC[C@]2(C)[C@@H]1CC[C@@H]1[C@@]3(C)CC(CCC#N)(CCC#N)C(=O)C(C)(C)[C@@H]3CC[C@]12C`, the growth was 86.7%.
Then `COC1=CC(=O)OC(c2ccc(OC)cc2)C1` (stereo not given), with 89.2%; and `CS(=O)(=O)c1nccc(-c2c(-c3cccc(OCCN4CCOCC4)c3)nc3sccn23)n1`, with 90.3%; and `COc1cc(/C=C/c2cc(/C=C/c3ccc(O)c(OC)c3)n(C(=O)Nc3ccc(C)cc3)n2)ccc1O`, with -10.4% (active).

Values taken from PubChem BioAssay (NCI).
